Some test systems named below: SR leukemia; RPMI-8226 leukemia; OVCAR-8 ovarian; OVCAR-5 ovarian; OVCAR-4 ovarian; SK-OV-3 ovarian; IGROV1 ovarian; OVCAR-3 ovarian; HS 578T breast; NCI/ADR-RES ovarian.
Holding throughout (assay): NCI-60 one-dose screen, 48 h (100 = growth as untreated, 0 = no growth, -100 = all killed)
Holding throughout (conditions): 10 µM unless noted

Compounds without any hit were thinned out: in the full panel of roughly 83,000, 20% have a hit.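 The test compound was applied at a single concentration to cells in 96-well plates for 48 hours, and percent growth was recorded.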 A number with no mark means an inactive call. The source made the active and inactive calls. How the source made its calls: active means growth percent below 10; inactive means the rest.

This note sets out measurements from PubChem BioAssay (NCI).

Turning to `CCOC(=O)C#Cc1c(C(=O)OCC)nnn1[C@@H]1O[C@H](CO)[C@H]2OC3(CCCCC3)O[C@H]21`, the growth is -8.98% (active) in the test on SR leukemia; 14.2% in the test with RPMI-8226 leukemia; 95.3% with OVCAR-8 ovarian; 105% in the test with OVCAR-5 ovarian; 56% in the test on OVCAR-4 ovarian; 98.1% with SK-OV-3 ovarian. Further, the growth with IGROV1 ovarian is 96%; in the test with OVCAR-3 ovarian, 4.07% (active); in the test with HS 578T breast, 89.7%; in the test on NCI/ADR-RES ovarian it was 100%.
In the case of `COCCNC(=O)c1ccc(-c2nc3ccc4[nH]ncc4c3c3c2CCCC3)cc1`, the growth in the test on SR leukemia is 5.46% (active); in the test with RPMI-8226 leukemia, 29.6%; in the test on OVCAR-8 ovarian, 46%; in the test on OVCAR-5 ovarian it was 67.8%; in the test with OVCAR-4 ovarian, 61.9%; in the test on SK-OV-3 ovarian, 6.55% (active). For the same molecule, the growth in the test with IGROV1 ovarian is 15.8%; in the test with OVCAR-3 ovarian it was 56%; in the test with HS 578T breast it was -6.17% (active); with NCI/ADR-RES ovarian, 63.9%.
For the molecule `Cn1c(=O)c2c(nc(NC3=NS(=O)(=O)c4ccccc43)n2CC(=O)N2CCc3ccccc32)n(C)c1=O`, the growth in the test on SR leukemia was 124%; with RPMI-8226 leukemia it was 108%; in the test with OVCAR-8 ovarian it was 98.9%; in the test with OVCAR-5 ovarian it was 101%; in the test on OVCAR-4 ovarian it was 107%; with SK-OV-3 ovarian it was 101%. Moreover, the growth in the test on IGROV1 ovarian is 94.7%; in the test with OVCAR-3 ovarian, 110%; in the test with HS 578T breast it was 97%; in the test on NCI/ADR-RES ovarian, 91.8%.
For `CC(=O)N1N=C(c2ccc(Nc3nc(Nc4ccc(Cl)cc4)nc(Nc4ccc(Cl)cc4)n3)cc2)CC1c1ccco1` (stereo not given), the growth in the test with SR leukemia is 64.9%; in the test on RPMI-8226 leukemia, 34.5%; in the test on OVCAR-8 ovarian it was 83.2%; with OVCAR-5 ovarian, 105%; in the test with OVCAR-4 ovarian, 97.3%; in the test with SK-OV-3 ovarian, 124%. Also, the growth in the test on IGROV1 ovarian was 89.4%; in the test with OVCAR-3 ovarian, 104%; in the test with HS 578T breast, 114%; with NCI/ADR-RES ovarian, 93.5%.
In the case of `COc1cc(/C=C\c2cc(/C=C\c3ccc(O)c(OC)c3)n(C(=O)COc3ccc(Cl)cc3Cl)n2)ccc1O`, the growth is 0.0066% (active) in the test on SR leukemia; -6.8% (active) in the test on RPMI-8226 leukemia; 6.52% (active) in the test with OVCAR-8 ovarian; 56.7% with OVCAR-5 ovarian; 31.4% with OVCAR-4 ovarian; -0.155% (active) in the test with SK-OV-3 ovarian. Further, the growth in the test on IGROV1 ovarian is 12.5%; with OVCAR-3 ovarian, 14%; in the test with HS 578T breast, 10.2%; in the test with NCI/ADR-RES ovarian, 21.5%.
On to `COc1ccc2[nH]cc(-c3nc(-c4cn(C)c5c(Cl)nccc45)cs3)c2c1`, for which the growth was 13.9% in the test with SR leukemia; 44.7% in the test with RPMI-8226 leukemia; 22.9% in the test on OVCAR-8 ovarian; 97.4% in the test with OVCAR-5 ovarian; 68.8% in the test with OVCAR-4 ovarian; 60.1% in the test on SK-OV-3 ovarian. Further, the growth in the test with IGROV1 ovarian was 71.3%; in the test on OVCAR-3 ovarian, 77.6%; in the test on HS 578T breast it was 54.3%; in the test with NCI/ADR-RES ovarian, 11.1%.
On to `COc1ccc(OC)c(C(=O)/C=C/c2cc3c(c(OC)c2OC)OCO3)c1`, for which the growth with SR leukemia was 17.8%; with RPMI-8226 leukemia, 6.09% (active); in the test on OVCAR-8 ovarian, 58.1%; in the test on OVCAR-5 ovarian, 121%; in the test with OVCAR-4 ovarian it was 63.4%; in the test on SK-OV-3 ovarian, 79.1%. Further, the growth was 71.5% in the test on IGROV1 ovarian, 59.4% in the test with OVCAR-3 ovarian, 75.9% in the test with HS 578T breast and 63.1% in the test on NCI/ADR-RES ovarian.
Consider `COc1cccc(/C=C/C(=O)c2cc3c(N)c(C(=O)Nc4ccccc4)sc3nc2C)c1`, for which the growth was 10.8% in the test on SR leukemia; -18.7% (active) in the test on RPMI-8226 leukemia; 3.31% (active) in the test on OVCAR-8 ovarian; 46.1% with OVCAR-5 ovarian; 61.5% with OVCAR-4 ovarian; 94.6% in the test on SK-OV-3 ovarian. Besides, the growth with IGROV1 ovarian was 2.44% (active); with OVCAR-3 ovarian it was -26.5% (active); in the test on HS 578T breast, 24.6%; with NCI/ADR-RES ovarian it was -10.5% (active).
As to `N#Cc1c(-c2cccs2)cc(-c2cccnc2)[nH]c1=O`, the growth in the test with SR leukemia was 95.9%; in the test with RPMI-8226 leukemia, 98.6%; in the test on OVCAR-8 ovarian, 97.9%; in the test on OVCAR-5 ovarian, 96.9%; with OVCAR-4 ovarian, 118%; in the test on SK-OV-3 ovarian it was 97.2%. The growth with IGROV1 ovarian is 108%; with OVCAR-3 ovarian, 104%; in the test with HS 578T breast, 102%; in the test on NCI/ADR-RES ovarian, 103%.
For the molecule `O=c1c2cc(-c3ccccc3)sc2nc2sc(-c3ccccc3)nn12`, the growth is 99.1% in the test on SR leukemia; 92.4% in the test on RPMI-8226 leukemia; 104% in the test with OVCAR-8 ovarian; 115% in the test with OVCAR-5 ovarian; 105% in the test on OVCAR-4 ovarian; 108% in the test on SK-OV-3 ovarian. Besides, the growth with IGROV1 ovarian was 109%; in the test on OVCAR-3 ovarian, 108%; in the test on HS 578T breast it was 96%; in the test on NCI/ADR-RES ovarian, 107%.
As to `O=C(N/N=C/c1ccc(F)cc1)c1ccc(C(F)(F)F)nc1Nc1cccc(C(F)(F)F)c1`, the growth is -30.5% (active) in the test with SR leukemia; -49.8% (active) in the test with RPMI-8226 leukemia; 9.33% (active) with OVCAR-8 ovarian; -7.78% (active) with OVCAR-5 ovarian; -6.96% (active) in the test with OVCAR-4 ovarian; -7.48% (active) in the test on SK-OV-3 ovarian. Further, the growth with IGROV1 ovarian was -19.6% (active); with OVCAR-3 ovarian it was -7.4% (active); with HS 578T breast it was -5.72% (active); in the test on NCI/ADR-RES ovarian it was -22.9% (active).
On to `CCOC(=O)CNP(=O)(OC[C@@H](Cc1ccccc1)NC(=O)c1cc2ccccc2s1)Oc1ccccc1` (stereo not given in full), for which the growth is 23.9% in the test on SR leukemia; 79.6% with RPMI-8226 leukemia; 89.1% in the test with OVCAR-8 ovarian; 95.4% in the test on OVCAR-5 ovarian; 88.4% in the test with OVCAR-4 ovarian; 91.2% in the test on SK-OV-3 ovarian. The growth in the test with IGROV1 ovarian was 79.9%; in the test on OVCAR-3 ovarian, 79.9%; with HS 578T breast, 76.5%; in the test with NCI/ADR-RES ovarian, 51.4%.
`N#Cc1nc(-c2ccccc2)oc1S(=O)(=O)N1CCOCC1`: the growth was 1.09% (active) in the test on SR leukemia; 76.5% in the test on RPMI-8226 leukemia; 59.8% in the test with OVCAR-8 ovarian; 103% with OVCAR-5 ovarian; 84.2% in the test with OVCAR-4 ovarian; 103% in the test on SK-OV-3 ovarian. Further, the growth is 88.5% in the test with IGROV1 ovarian, 15% in the test with OVCAR-3 ovarian, 107% with HS 578T breast and 98.7% in the test with NCI/ADR-RES ovarian.
In the case of `O=[N+]([O-])/C(=C/C=C/c1ccccc1)c1ccccc1`, the growth with SR leukemia is 26.5%; with RPMI-8226 leukemia it was 35.8%; in the test on OVCAR-8 ovarian, 77.6%; with OVCAR-5 ovarian, 87.9%; with OVCAR-4 ovarian, 77.2%; with SK-OV-3 ovarian, 97.1%. In addition, the growth was -4.26% (active) in the test on IGROV1 ovarian, 1.93% (active) with OVCAR-3 ovarian, 56.8% in the test on HS 578T breast and 78.3% with NCI/ADR-RES ovarian.
As for `Nc1ncnc2c1N=C(c1ccc3c(c1)OCO3)CC(c1cccc(Nc3ccnc4cc(Cl)ccc34)c1)N2` (stereo not given), the growth was 3.03% (active) with SR leukemia; -24% (active) in the test with RPMI-8226 leukemia; 51.1% in the test on OVCAR-8 ovarian; 97% in the test with OVCAR-5 ovarian; 60.7% with OVCAR-4 ovarian; 79.2% in the test on SK-OV-3 ovarian. Further, the growth in the test on IGROV1 ovarian was 59.4%; in the test on OVCAR-3 ovarian, 67.7%; in the test on HS 578T breast, 87.1%; in the test on NCI/ADR-RES ovarian, 56.8%.
Turning to `Cc1ccc(Cc2cnc(NC(=O)c3cc(Br)cs3)s2)cc1`, the growth in the test on SR leukemia is 18.2%; in the test on RPMI-8226 leukemia it was 53.2%; in the test on OVCAR-8 ovarian it was 82.7%; with OVCAR-5 ovarian, 94.2%; in the test on OVCAR-4 ovarian, 77.3%; in the test with SK-OV-3 ovarian it was 64.9%. Further, the growth in the test on IGROV1 ovarian was 49.6%; with OVCAR-3 ovarian it was 61.9%; with HS 578T breast, 73.2%; in the test on NCI/ADR-RES ovarian it was 33.5%.
Turning to `COc1ccc(-c2nn(-c3ccccc3)cc2/C=C2/SC(=S)N(C)C2=O)cc1`, the growth is 29.3% in the test on SR leukemia; 89.8% in the test with RPMI-8226 leukemia; 49.8% in the test with OVCAR-8 ovarian; 76.3% in the test with OVCAR-5 ovarian; -24% (active) in the test with OVCAR-4 ovarian; 90.8% in the test on SK-OV-3 ovarian. The growth in the test on IGROV1 ovarian is 33.3%; in the test on OVCAR-3 ovarian, 53%; in the test on HS 578T breast it was 39.3%; in the test on NCI/ADR-RES ovarian, 74.5%.
For the molecule `CCn1c(=S)[nH]c2c(=O)n(C)c(=O)n(C)c21`, the growth with SR leukemia was 110%; in the test on RPMI-8226 leukemia, 101%; with OVCAR-8 ovarian, 101%; with OVCAR-5 ovarian it was 104%; with OVCAR-4 ovarian, 114%; with SK-OV-3 ovarian, 107%. The growth was 102% with IGROV1 ovarian, 121% in the test on OVCAR-3 ovarian, 160% with HS 578T breast and 103% in the test on NCI/ADR-RES ovarian.
As for `C=C1C(=O)O[C@H]2[C@H]1CC/C(COC(=O)NCc1ccc(Cn3c(=O)sn(CCI)c3=O)cc1)=C\CC[C@@]1(C)O[C@@H]21`, the growth in the test with SR leukemia is -2.32% (active); in the test with RPMI-8226 leukemia, 29.1%; in the test on OVCAR-8 ovarian, 89.4%; in the test on OVCAR-5 ovarian, 82%; with OVCAR-4 ovarian, 32.1%; with SK-OV-3 ovarian it was 109%. Besides, the growth with IGROV1 ovarian is -75.5% (active); in the test on OVCAR-3 ovarian, -55.4% (active); in the test with HS 578T breast it was 94.3%; in the test with NCI/ADR-RES ovarian, 101%.
Take `CC(C)OC(=O)c1ccc2[nH]c(O)c(C(=Nc3ccc(N(C)C(=O)CN4CCN(C)CC4)cc3)c3ccccc3)c2c1`: the growth in the test with SR leukemia is -20.3% (active); with RPMI-8226 leukemia it was -28.9% (active); in the test on OVCAR-8 ovarian it was -37.4% (active); in the test on OVCAR-5 ovarian, -36.2% (active); in the test with OVCAR-4 ovarian, -72.3% (active); in the test with SK-OV-3 ovarian, -81.6% (active). For the same molecule, the growth was -39.2% (active) in the test on IGROV1 ovarian, -75.7% (active) with OVCAR-3 ovarian, -7.07% (active) in the test with HS 578T breast and 38.4% in the test on NCI/ADR-RES ovarian.
